The list is not random: actives were taken first. Their share in the collection is about 3.5%.
MITF primary = MITF inhibitors, primary screen, biochemical, AlphaScreen, human; Microphthalmia-associated transcription factor (Homo sapiens), O75030; 650,000 compounds, 0.91% hits; AID 1259374, 2018; inhibition, % at 2.6 µM; AlphaScreen MITF homodimerization, bead proximity signal; in the data active = inhibition above about 50%
TEAD-YAP inh = TEAD-YAP interaction inhibition, primary screen, TEAD-YAP interaction inhibitor project, luminescence, HEK-TIYL cells; inhibition, % at 9.12 µM; 640,000 compounds, 1.4% hits; AID 1259422, 2018; TEAD-Gal4/YAP UAS-luciferase luminescence; in the data active = inhibition above about 32%
GPR151 ag = activators of human GPR151, primary screen, cell-based, PathHunter beta-arrestin, luminescence | activation, % at 11.2 µM | 650,000 compounds, 1% hits | PathHunter beta-arrestin GPR151 cells; in the data active = activation above about 4.9%
Target sequence (Q8TDV0 whole entry, looked up): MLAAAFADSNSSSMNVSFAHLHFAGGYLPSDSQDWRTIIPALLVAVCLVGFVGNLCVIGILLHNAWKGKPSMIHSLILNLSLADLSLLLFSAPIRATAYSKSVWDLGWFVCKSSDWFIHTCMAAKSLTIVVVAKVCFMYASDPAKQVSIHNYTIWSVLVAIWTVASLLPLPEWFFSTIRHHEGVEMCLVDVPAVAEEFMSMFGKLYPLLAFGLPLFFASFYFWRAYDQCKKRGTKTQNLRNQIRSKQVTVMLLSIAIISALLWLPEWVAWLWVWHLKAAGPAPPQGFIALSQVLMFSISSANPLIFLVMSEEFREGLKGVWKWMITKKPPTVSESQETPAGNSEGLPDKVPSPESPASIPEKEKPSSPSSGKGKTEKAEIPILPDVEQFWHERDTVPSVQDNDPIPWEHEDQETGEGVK
FBW7 act = FBW7 E3 ligase activators, primary screen, biochemical, AlphaScreen, human | AlphaScreen FBW7–phospho-cyclin E peptide binding, activator screen | 650,000 compounds, 0.13% hits | normalized activity (activation), % at 26.1 µM; in the data active = normalized activity above about 1.9%;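 also: purified mutant Fbw7 with reduced substrate affinity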
GPR151 conf act = GPR151 activators, triplicate retest, confirmation, cell-based, PathHunter beta-arrestin, luminescence. shares compounds with GPR151 ag. GPR151 PathHunter beta-arrestin cells, 90 min; % of EA-reagent control over plate median. activation, % at 11.2 µM. 6,700 tested, under 10 active. AID 1508609, 2020;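 active = mean percent activation across replicates above the confirmation screen cutoff of 4.91%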
GPR119 ag = GPR119 activators in beta-arrestin cells, counter-screen for GPR151 activator project, cell-based, PathHunter beta-arrestin, luminescence, triplicate. shares compounds with GPR151 ag. 90 min; 0 = compound-well median, 100 = enzyme-acceptor control. activation, % at 11.2 µM. 6,700 compounds, 0.3% hits;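 active = mean percent activation in the counterscreen above 29.09%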;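 also: counterscreen on off-target GPR119 to flag nonselective hits from the GPR151 activator screen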
Numbers stand for hits.

Results for Cc1ccc(S(=O)(=O)N2CCC(c3nc(-c4ccccc4C)no3)CC2)cc1 ?
MITF primary: inactive; TEAD-YAP inh: inactive; GPR151 ag: 6.2; FBW7 act: inactive; GPR151 conf act: inactive; GPR119 ag: inactive

What do the screens show for `CC(C)NC(=O)C(=O)NCc1cccnc1`?
MITF primary: inactive; TEAD-YAP inh: inactive; GPR151 ag: inactive; FBW7 act: inactive

Results for Cc1nc2sccn2c1-c1csc(Nc2ccc(O)cc2)n1 ?
MITF primary: inactive; TEAD-YAP inh: inactive; GPR151 ag: inactive; FBW7 act: inactive

What do the screens show for `COc1ccccc1N1CCN(S(=O)(=O)c2cc(C)sc2C)CC1`?
MITF primary: inactive; TEAD-YAP inh: inactive; GPR151 ag: 6.1; FBW7 act: inactive; GPR151 conf act: inactive; GPR119 ag: inactive

Results for FC(F)(F)c1nnc2c3ccccc3c(NC3CC3)nn12 ?
MITF primary: inactive; TEAD-YAP inh: inactive; GPR151 ag: 7.3; FBW7 act: inactive; GPR151 conf act: inactive; GPR119 ag: inactive

Results for O=C(NNc1nc2ccccc2s1)Nc1ccccc1 ?
MITF primary: inactive; TEAD-YAP inh: inactive; GPR151 ag: inactive; FBW7 act: inactive

How did CCCCOc1ccc(C(=O)OCC(=O)NC(N)=O)cc1 do in these assays?
MITF primary: inactive; TEAD-YAP inh: inactive; GPR151 ag: inactive; FBW7 act: inactive

Results for Cc1ccc(C(=O)N/C(=C\c2ccco2)C(=O)Nc2ccccc2)cc1C ?
MITF primary: inactive; TEAD-YAP inh: inactive; GPR151 ag: 5.6; FBW7 act: inactive; GPR151 conf act: inactive; GPR119 ag: inactive

How did CCN(Cc1ccco1)C(=O)Cn1nc2n(Cc3ccccc3F)c3ccccc3n2c1=O do in these assays?
MITF primary: inactive; TEAD-YAP inh: inactive; GPR151 ag: 6.6; FBW7 act: inactive; GPR151 conf act: inactive; GPR119 ag: inactive

Results for Clc1ccc(-c2cnnc(N3CCCC3)n2)cc1 ?
MITF primary: inactive; TEAD-YAP inh: inactive; GPR151 ag: inactive; FBW7 act: inactive

What do the screens show for `Cc1cc(CSc2ccccc2)ccc1NS(C)(=O)=O`?
MITF primary: inactive; TEAD-YAP inh: inactive; GPR151 ag: 5.3; FBW7 act: inactive; GPR151 conf act: inactive; GPR119 ag: inactive

What do the screens show for `CCN(CC)c1cc(NCCO)c([N+](=O)[O-])c2nonc12`?
MITF primary: inactive; TEAD-YAP inh: inactive; GPR151 ag: 5.9; FBW7 act: inactive; GPR151 conf act: inactive; GPR119 ag: inactive

What do the screens show for `N#Cc1sc2ncc3c(c2c1N)CCCC3`?
MITF primary: inactive; TEAD-YAP inh: inactive; GPR151 ag: 9.7; FBW7 act: inactive; GPR151 conf act: inactive; GPR119 ag: inactive

How did COc1ccc(-c2nnc3n2N=C(c2ccc(F)cc2)CS3)cc1 do in these assays?
MITF primary: inactive; TEAD-YAP inh: inactive; GPR151 ag: inactive; FBW7 act: inactive

What do the screens show for `Nc1n[nH]c(-c2ccc(Cl)c([N+](=O)[O-])c2)n1`?
MITF primary: inactive; TEAD-YAP inh: inactive; GPR151 ag: inactive; FBW7 act: inactive

Results for Cc1cccc(OCC(=O)Nc2ccc(S(=O)(=O)N(C)Cc3ccccc3)cc2)c1 ?
MITF primary: inactive; TEAD-YAP inh: inactive; GPR151 ag: 5.6; FBW7 act: inactive; GPR151 conf act: inactive; GPR119 ag: inactive

How did Cc1c(C(=O)NCCCN2CCOCC2)sc2ncn(CC(=O)N3CCCCC3C)c(=O)c12 (stereo not given) do in these assays?
MITF primary: inactive; TEAD-YAP inh: inactive; GPR151 ag: inactive; FBW7 act: inactive

How did COc1ccccc1-c1ccc(=O)n(CC(=O)Nc2ccc(Br)cc2)n1 do in these assays?
MITF primary: inactive; TEAD-YAP inh: inactive; GPR151 ag: 9.6; FBW7 act: inactive; GPR151 conf act: inactive; GPR119 ag: inactive
